For six compounds, residual activity results are on record in ChEMBL document CHEMBL2218924, “A broad activity screen in support of a chemogenomic map for kinase signalling research and drug discovery” (Biochem J, 2013).

Molecules are shown by their SMILES.

The target of assay [1] is Tyrosine-protein kinase SYK (Homo sapiens) (UniProt P43405). The note with it: at 10 µM.
The target of assay [2] is T1, Mitogen-activated protein kinase kinase kinase 7 (Homo sapiens) (UniProt O43318).
T1 sequence (whole entry): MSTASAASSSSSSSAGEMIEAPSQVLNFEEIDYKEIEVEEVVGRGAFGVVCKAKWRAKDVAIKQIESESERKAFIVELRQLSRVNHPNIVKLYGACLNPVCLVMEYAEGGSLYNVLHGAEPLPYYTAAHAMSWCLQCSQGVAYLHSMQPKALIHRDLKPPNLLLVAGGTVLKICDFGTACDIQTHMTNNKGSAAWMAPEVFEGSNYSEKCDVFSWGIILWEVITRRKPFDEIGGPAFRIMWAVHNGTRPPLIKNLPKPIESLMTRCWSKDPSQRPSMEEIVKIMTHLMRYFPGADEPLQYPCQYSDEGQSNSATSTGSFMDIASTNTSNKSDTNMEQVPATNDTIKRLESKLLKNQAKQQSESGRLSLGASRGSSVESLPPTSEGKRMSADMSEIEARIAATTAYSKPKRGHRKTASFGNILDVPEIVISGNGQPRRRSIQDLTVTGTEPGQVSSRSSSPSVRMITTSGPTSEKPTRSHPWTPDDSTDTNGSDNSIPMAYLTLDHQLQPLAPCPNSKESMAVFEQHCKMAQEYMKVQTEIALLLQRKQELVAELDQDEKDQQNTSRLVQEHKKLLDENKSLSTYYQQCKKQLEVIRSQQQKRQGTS
The note with it: at 1 µM.

Assay [3] has as its target T1, Mitogen-activated protein kinase kinase kinase 7 (Homo sapiens). The note with it: at 10 µM.
Assay [4] deals with T2, Serine/threonine-protein kinase TAO1 (Homo sapiens) (UniProt Q7L7X3).
T2 sequence (whole entry): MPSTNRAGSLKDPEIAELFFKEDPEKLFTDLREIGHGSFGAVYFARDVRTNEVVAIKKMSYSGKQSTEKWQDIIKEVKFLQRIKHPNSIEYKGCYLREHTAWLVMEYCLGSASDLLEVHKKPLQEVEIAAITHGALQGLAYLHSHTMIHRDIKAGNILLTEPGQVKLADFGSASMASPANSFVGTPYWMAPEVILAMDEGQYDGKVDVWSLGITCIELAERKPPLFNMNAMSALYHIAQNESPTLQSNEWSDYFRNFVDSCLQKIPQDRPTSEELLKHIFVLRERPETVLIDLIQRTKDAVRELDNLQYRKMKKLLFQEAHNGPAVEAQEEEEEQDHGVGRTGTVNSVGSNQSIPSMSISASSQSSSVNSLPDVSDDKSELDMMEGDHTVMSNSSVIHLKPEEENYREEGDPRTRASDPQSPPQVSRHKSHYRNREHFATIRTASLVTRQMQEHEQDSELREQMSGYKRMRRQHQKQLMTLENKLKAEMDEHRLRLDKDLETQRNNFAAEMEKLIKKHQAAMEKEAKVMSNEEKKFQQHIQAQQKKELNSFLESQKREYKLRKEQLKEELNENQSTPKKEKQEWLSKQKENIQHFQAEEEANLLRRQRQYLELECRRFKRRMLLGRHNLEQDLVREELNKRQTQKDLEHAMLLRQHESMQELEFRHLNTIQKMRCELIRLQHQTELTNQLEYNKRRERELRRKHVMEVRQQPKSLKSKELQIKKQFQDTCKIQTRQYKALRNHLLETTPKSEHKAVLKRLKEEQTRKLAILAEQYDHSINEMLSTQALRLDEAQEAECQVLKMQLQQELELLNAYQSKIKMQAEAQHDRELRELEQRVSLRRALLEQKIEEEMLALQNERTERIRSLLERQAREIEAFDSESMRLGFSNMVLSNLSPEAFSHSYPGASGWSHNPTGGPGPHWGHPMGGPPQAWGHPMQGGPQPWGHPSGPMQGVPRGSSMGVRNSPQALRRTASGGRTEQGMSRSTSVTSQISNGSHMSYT
The note with it: at 1 µM.

Assay [5] deals with T2, Serine/threonine-protein kinase TAO1 (Homo sapiens). To be noted: at 10 µM.
Assay [6] addresses T3, Serine/threonine-protein kinase TAO2 (Homo sapiens) (UniProt Q9UL54).
T3 sequence (whole entry): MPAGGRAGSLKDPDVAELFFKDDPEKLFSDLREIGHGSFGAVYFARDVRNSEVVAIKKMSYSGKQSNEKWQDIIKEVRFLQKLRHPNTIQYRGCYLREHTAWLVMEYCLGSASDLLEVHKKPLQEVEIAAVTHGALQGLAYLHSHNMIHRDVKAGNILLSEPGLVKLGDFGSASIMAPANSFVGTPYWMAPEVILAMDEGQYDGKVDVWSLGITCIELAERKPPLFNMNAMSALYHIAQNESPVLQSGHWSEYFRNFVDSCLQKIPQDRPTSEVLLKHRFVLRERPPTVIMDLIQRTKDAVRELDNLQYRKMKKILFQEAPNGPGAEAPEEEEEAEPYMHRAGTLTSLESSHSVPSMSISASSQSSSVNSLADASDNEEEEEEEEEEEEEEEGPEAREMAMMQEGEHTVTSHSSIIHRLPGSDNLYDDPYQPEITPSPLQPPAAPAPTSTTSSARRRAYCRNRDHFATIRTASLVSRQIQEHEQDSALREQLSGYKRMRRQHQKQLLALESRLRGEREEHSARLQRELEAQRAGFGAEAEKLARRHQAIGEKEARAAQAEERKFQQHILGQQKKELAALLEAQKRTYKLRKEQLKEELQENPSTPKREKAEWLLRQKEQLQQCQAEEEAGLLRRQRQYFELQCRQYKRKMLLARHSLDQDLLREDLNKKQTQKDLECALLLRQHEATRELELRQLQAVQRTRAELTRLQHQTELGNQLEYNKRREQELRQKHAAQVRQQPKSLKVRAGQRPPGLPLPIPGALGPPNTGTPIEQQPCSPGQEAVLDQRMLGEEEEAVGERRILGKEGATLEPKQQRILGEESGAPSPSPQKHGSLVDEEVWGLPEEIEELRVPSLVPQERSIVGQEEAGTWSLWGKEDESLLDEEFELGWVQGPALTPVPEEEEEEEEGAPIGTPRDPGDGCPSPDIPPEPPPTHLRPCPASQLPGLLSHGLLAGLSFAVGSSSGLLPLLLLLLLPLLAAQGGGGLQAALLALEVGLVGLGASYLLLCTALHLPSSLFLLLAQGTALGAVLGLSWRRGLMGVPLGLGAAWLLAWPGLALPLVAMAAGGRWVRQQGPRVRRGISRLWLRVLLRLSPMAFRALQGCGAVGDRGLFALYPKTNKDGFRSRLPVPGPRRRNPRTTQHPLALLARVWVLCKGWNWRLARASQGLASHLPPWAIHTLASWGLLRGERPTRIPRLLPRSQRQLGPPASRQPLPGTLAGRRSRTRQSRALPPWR
The note with it: at 1 µM.

Assay [7] addresses T3, Serine/threonine-protein kinase TAO2 (Homo sapiens). The note with it: at 10 µM.
Assay [8] concerns the target T4, Serine/threonine-protein kinase TAO3 (Homo sapiens) (UniProt Q9H2K8).
T4 sequence (whole entry): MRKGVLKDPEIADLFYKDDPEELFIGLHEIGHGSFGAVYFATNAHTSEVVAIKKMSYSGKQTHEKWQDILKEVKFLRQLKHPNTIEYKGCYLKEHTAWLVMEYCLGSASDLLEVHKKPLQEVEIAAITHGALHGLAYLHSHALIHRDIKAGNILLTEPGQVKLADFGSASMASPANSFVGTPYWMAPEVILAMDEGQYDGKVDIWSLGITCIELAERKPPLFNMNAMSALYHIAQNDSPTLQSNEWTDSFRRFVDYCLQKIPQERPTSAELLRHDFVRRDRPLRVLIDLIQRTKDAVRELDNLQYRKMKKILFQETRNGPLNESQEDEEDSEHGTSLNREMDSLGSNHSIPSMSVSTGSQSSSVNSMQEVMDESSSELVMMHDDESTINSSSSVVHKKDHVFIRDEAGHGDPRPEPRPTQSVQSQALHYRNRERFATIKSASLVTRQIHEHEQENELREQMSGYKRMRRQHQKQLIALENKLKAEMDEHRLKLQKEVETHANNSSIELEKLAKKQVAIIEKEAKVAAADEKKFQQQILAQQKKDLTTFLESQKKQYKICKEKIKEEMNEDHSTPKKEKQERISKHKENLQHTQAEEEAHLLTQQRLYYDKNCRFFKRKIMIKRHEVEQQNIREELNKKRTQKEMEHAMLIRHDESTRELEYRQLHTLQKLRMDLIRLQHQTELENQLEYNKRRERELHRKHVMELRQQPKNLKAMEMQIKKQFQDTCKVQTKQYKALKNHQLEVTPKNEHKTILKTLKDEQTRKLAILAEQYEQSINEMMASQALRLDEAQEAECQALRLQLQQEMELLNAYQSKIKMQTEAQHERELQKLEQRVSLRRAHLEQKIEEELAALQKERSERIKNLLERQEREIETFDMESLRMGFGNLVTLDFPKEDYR
The note with it: at 1 µM.

Assay [9] deals with T4, Serine/threonine-protein kinase TAO3 (Homo sapiens). To be noted: at 10 µM.
Assay [10] concerns the target T5, Serine/threonine-protein kinase TBK1 (Homo sapiens) (UniProt Q9UHD2).
T5 sequence (whole entry): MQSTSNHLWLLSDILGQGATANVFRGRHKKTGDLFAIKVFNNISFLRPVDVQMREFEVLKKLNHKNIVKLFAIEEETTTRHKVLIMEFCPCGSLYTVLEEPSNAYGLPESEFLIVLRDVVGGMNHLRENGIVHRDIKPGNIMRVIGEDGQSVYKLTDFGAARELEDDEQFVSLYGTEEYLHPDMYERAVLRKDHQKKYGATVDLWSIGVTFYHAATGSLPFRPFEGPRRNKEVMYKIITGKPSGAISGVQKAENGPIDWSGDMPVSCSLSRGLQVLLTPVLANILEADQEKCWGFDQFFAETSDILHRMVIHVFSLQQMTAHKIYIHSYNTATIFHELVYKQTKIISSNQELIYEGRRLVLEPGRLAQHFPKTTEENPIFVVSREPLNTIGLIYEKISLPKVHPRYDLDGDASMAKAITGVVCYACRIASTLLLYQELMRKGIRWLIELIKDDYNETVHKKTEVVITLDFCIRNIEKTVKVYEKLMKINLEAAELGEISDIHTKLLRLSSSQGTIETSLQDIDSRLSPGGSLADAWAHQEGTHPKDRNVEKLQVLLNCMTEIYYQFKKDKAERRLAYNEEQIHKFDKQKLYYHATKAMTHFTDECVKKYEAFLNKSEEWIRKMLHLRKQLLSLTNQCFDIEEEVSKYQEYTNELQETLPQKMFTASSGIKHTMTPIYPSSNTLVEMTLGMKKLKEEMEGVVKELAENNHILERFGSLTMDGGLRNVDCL
To be noted: at 1 µM.

With `CCCC(=O)Oc1ccc2[nH]c(C(=O)c3cc4ccccc4[nH]3)cc2c1`, the residual activity in assay [1] was found to be 101%; in [2], 83%; in assay [3] it was 87%; in assay [4], 91%; in assay [5] it was 81%; in [6], 104%. In addition, the residual activity came to 83% in [7], 89% in assay [8], 86% in assay [9] and 63% in [10].
Take `O=C(CCCc1ccc(-c2ccccc2F)cc1)Nc1ccc(O)cc1`: the residual activity in assay [1] amounted to 79%; in [2], 93%; in assay [3] it was 92%; in assay [4] it was 103%; in assay [5] it was 95%; in [6], 105%. The residual activity in [7] was determined as 102%; in [8], 100%; in assay [9], 94%; in assay [10], 90%.
With `CCCCc1c(-c2ccc(O)cc2)[nH]c2nccnc12`, the residual activity in assay [1] was found to be 66%; in assay [2], 90%; in assay [3], 89%; in assay [4], 36%; in assay [5] it was 7%; in assay [6], 35%. The residual activity in assay [7] was 30%; in assay [8] it was 62%; in assay [9], 68%; in assay [10], 70%.
In the case of `O=C(Nc1nc2ccccc2n1CCN1CCOCC1)c1cccc([N+](=O)[O-])c1`, the residual activity in assay [1] is 84%; in assay [2], 78%; in assay [3] it was 74%; in [10], 73%.
Take `CC(C)[C@H](CO)Nc1nc(Nc2cc(N)cc(Cl)c2)c2ncn(C(C)C)c2n1`: the residual activity in [1] was 73%; in assay [2], 85%; in [3] it was 30%; in [4] it was 92%; in assay [5], 52%; in assay [6] it was 88%. For the same compound, the residual activity is 73% in assay [7], 93% in [8], 54% in assay [9] and 97% in assay [10].
Take `O=C1Cc2c([nH]c3ccc(Br)cc23)-c2ccccc2N1`: the residual activity in assay [1] came to 25%; in assay [2] it was 81%; in assay [3] it was 68%; in assay [4], 76%; in assay [5], 28%; in assay [10] it was 53%.
